From PubChem BioAssay (NCI) come the findings set out here.

The panel holds about 83,000 compounds, 20% with a hit somewhere; the sample as a whole holds those more often.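 48-hour exposure, single concentration, 96-well plates; percent growth endpoint where 0 means no net growth. Active: below 10.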 Values without a mark were called inactive. Activity calls are given as the source filed them.

The assay relates to 786-0 renal. The assay is described as follows: NCI-60 one-dose screen, 48 h (100 = growth as untreated, 0 = no growth, -100 = all killed). Particulars: 10 µM unless noted.
Take `Nc1ccccc1-c1ccc(-c2ccc(Cl)cc2)c2c1[nH]c1ccccc12`: the growth is 76.5%.
As for `OC(CNC1CCCCC1)Cn1c2ccc(I)cc2c2cc(I)ccc21` (centres undefined), the growth was 77.7%.
Regarding `COc1cc(C(=O)NN=C2c3ccccc3-c3ccccc32)cc(OC)c1OC`, the growth was 41.9%.
In the case of `C=C(C)CCC(C)N1CCC(N2CCC(C(=O)NCCc3ccccc3)CC2)CC1` (centres undefined), the growth is 70.2%.
With `C#CCn1cc(C=C2C(=O)N(C)C(=O)N(C)C2=O)c2cc(Cl)ccc21`, the growth was 111%.
In the case of `O=C(Nc1ccc(C23CC4CC(CC(c5ccccc5)(C4)C2)C3)cc1)c1cccs1`, the growth was 78.7%.
Take `O=C(Cc1ccccc1)NC(c1ccc(Cl)cc1)c1c(O)ccc2ccccc12` (centres undefined): the growth was 26%.
Regarding `COc1ccc(CSc2nnc(SCC(=O)Nc3ccc(Cl)cc3)s2)cc1`, the growth was 68.7%.
Regarding `O=C(COc1cc(O)c2c(=O)cc(-c3ccccc3)oc2c1)Nc1ccccc1C(F)(F)F`, the growth is 7.11% (active).
The figure for `Cc1cc(OC(=O)c2ccc([N+](=O)[O-])cc2)nc2[nH]c(=O)sc12` is 104%.
The figure for `O=c1oc2ccc(F)cc2c(=O)n1-c1ccc(I)cc1F` is 0.0953% (active).
Regarding `O=Cc1c(OCc2cnnn2CC(=O)Nc2ccc(Br)cc2)ccc2ccccc12`, the growth was 102%.
Turning to `COc1ccc2[nH]c(O)c(N=NC(=O)c3oc4ccccc4c3C)c2c1`, the growth was -66.9% (active).
The figure for `Cc1cc(Nc2ccc(OCc3ccccc3)cc2)nc2cc(O)ccc12` is 72.2%; for `O=C(COc1cc(O)c2c(=O)cc(-c3ccccc3)oc2c1)Nc1ccccc1` it is 81.9%.
`O=C(Nc1ccc(-c2nc3ccc(NC(=O)c4ccc(Cl)cc4)cc3[nH]2)cc1)c1ccc(Cl)cc1`: the growth was -22.8% (active).
As to `O=C1c2cc(Br)ccc2Oc2cc([N+](=O)[O-])ccc2N1c1ccc(I)cc1F`, the growth was 104%.
The figure for `Cc1ccc2nc(NC(=O)CSC(=S)N3CCN(c4ccccc4)CC3)sc2c1` is 103%; for `CCCCCCC(O)(c1ccc(F)cc1)C(CN1CCOCC1)c1ccccc1` (centres undefined) it is 44.9%.
Regarding `COc1ccc(CCN2CCC(CN(C)Cc3cnn(-c4ccccc4)c3)CC2)cc1`, the growth is 25.6%.
Take `NC(=O)CSc1nc(-c2ccc(F)cc2)cc(-c2ccco2)n1`: the growth was 105%.
`CCCSC1=NC2C(N(CC)C(=O)N2CC)N1/N=C/C=C/c1ccccc1[N+](=O)[O-]` (centres undefined): the growth was 33.4%.
As to `O=c1oc2ccc(Cl)cc2c(=O)n1-c1ccc(I)cc1F`, the growth is 2.82% (active).
The figure for `COc1ccc(C2NCCc3c2[nH]c2ccccc32)cc1CN1CCN(c2ccc(F)cc2)CC1` (centres undefined) is 51%; for `Cc1sc2ncnc(Sc3nc4ccccc4[nH]3)c2c1C` it is -94.7% (active).
Take `FC(F)(F)c1cccc(CNC2CCN(CCc3ccccc3)CC2)c1`: the growth is 78.6%.
The figure for `O=C(Nc1ccc(I)cc1F)c1cc(Br)ccc1O` is 1.97% (active); for `Cc1ccc2[nH]c(=O)cc(-n3nncc3Cn3c4ccccc4c4ccccc43)c2c1` it is 101%; for `CC(=O)n1cc(-c2c[nH]c3ccccc23)c(-c2ccc(Cl)cc2)n1` it is 78.9%.
In the case of `CC[C@H](C)[C@@H](C(=O)OC)n1cc(CNC(=O)[C@@H](Cc2ccccc2)NC(=O)OCc2ccccc2)nn1`, the growth is 106%.
The figure for `O=C(Nc1ccc(I)cc1F)c1cc(Cl)ccc1O` is -7.97% (active); for `NNC(=O)CNC(=O)Nc1n[nH]c(=S)s1` it is 103%; for `COc1ccc(Nc2cc(C)nc(NCc3ccccc3)n2)cc1` it is 34.1%.
The figure for `O=C(Nc1ccc(N2CCNCC2)cn1)c1[nH]ncc1Nc1ncnc2sc3c(c12)CCC3` is -85.5% (active); for `COc1c(B(O)O)cccc1-c1nc2ccc3[nH]ncc3c2c2c1C1CCC2C1` (centres undefined) it is 52.6%; for `COC(=O)c1cc2c(n1Cc1ccccc1)-c1oncc1CCC2` it is 92.3%.
The figure for `O=C(Nc1ccc(N2CCNCC2)cc1)c1[nH]ncc1Nc1cc(C2CC2)ncn1` is 56.7%; for `CC(C)CCNCC(O)Cn1c2ccccc2c2ccccc21` (centres undefined) it is 25.2%; for `COc1cc(/C=C2\CN(C)C/C(=C\c3cc(CN4CCOCC4)c(O)c(OC)c3)C2=O)cc(CN2CCOCC2)c1O` it is 76.6%.
